# Screening results from PubChem BioAssay.
# Lmaj promast: inhibitors of Leishmania major promastigote growth; Leishmania major promastigotes, resazurin fluorescence viability; inhibition, % at 10 µM; 9% of 200,000 active; AID 1063; in the data active = inhibition above about 50%;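 also: promastigotes grown with compound for 44 hours at 28 °C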
# CHOP inh: CHOP inhibition in unfolded protein response; CHO-K1 CHOP-promoter luciferase, tunicamycin-induced, 15-18 h; inhibition, % at 10 µM; 3.8% of 220,000 active; AID 2732;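 active = compounds that reduced the stress-induced luciferase reporter signal by more than about 70% of percent inhibition, limit read from the data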;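 also: 0% = tunicamycin plus vehicle and 100% = wells without tunicamycin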
# Arbovirus anti: blocks arbovirus infection; arbovirus infection cell-based antiviral screen; inhibition, % at 10 µM; 0.37% of 200,000 active; AID 1251; in the data active = inhibition above about 30%
# WT yeast gro inh: growth inhibition of WT yeast, mitochondrial fusion screen. mitochondrial fusion phenotypic screen, WT strain. inhibition, % at 10 µM. 2.1% of 190,000 active; in the data active = inhibition above about 58%; tested in S. cerevisiae
# CHOP confirm: confirmation of CHOP induction inhibitors; inhibition, % at 10 µM; 45% of 2,100 active; shares compounds with CHOP inh; CHO-CHOP promoter luciferase reporter, tunicamycin-induced, luminescence;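 active = mean of three repeat readings of reporter signal inhibition above a set limit, cut at about 70% in these data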;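 also: 0% = tunicamycin plus vehicle and 100% = wells lacking tunicamycin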
# * hit, by the source's call; . = no result given. A selection: hits, their analogues and other compounds. The true share with any hit is near 12%.
SMILES,Lmaj promast,CHOP inh,Arbovirus anti,WT yeast gro inh,CHOP confirm
Cc1cc(C)c2c(=O)n(CC(=O)Nc3ccc(Cl)cc3)sc2n1,.,104.1*,.,.,18.1
Brc1ccccc1Cn1c(-c2cscn2)nc2ccccc21,29.1,14.4,1.7,57.6,.
CCOC(=O)c1ccc(NC(=O)CCC2COc3ccccc3O2)cc1 (centres undefined),-4.4,34.0,-7.7,-18.4,.
Cc1ccc(NC(=S)NC(=O)c2c(-c3ccccc3Cl)noc2C)cc1,3.5,22.3,13.1,5.3,.
Cc1cc(C)c2c(c1)/C(=N/NS(=O)(=O)c1ccc(Br)cc1)CCC2,2.1,105.8*,-6.6,16.7,82.0*
O=C(N=Nc1c(O)[nH]c2ccccc12)c1ccco1,17.2,-29.4,-9.6,12.9,.
COc1ccc(NC(=O)CSc2nc(N)c3cc4c(nc3n2)CCCC4)c(OC)c1,3.4,-6.0,-14.5,-1.5,.
CC1CCCCN1CCCNC(=O)c1ccc2c(=O)n(CCc3ccccc3)c(=O)[nH]c2c1 (centres undefined),23.7,16.1,-29.6,16.4,.
Cc1ccc(NC(=O)O/N=C/c2c(C)nn(C(C)(C)C)c2C)cc1Cl,.,99.2*,.,.,120.4*
COc1ccc(-c2c3c(nc4sc5c(=O)[nH]c(C)nc5c24)CCC3)cc1,14.1,113.4*,8.5,6.7,23.7
Cc1ccc(-n2nc(C)c3c2OC(N)=C(C#N)C3c2ccccc2F)cc1 (centres undefined),4.7,96.5*,7.2,11.3,4.6
C=C(C(=O)c1ccccc1)C(C)C(=C)C(=O)c1ccccc1,100.2*,99.5*,-21.5,50.9,109.7*
O=C(O)c1cccc(COc2ccccc2Cl)c1,.,103.9*,4.0,1.9,132.0*
Cc1cc(C)cc(N(C(C)C(=O)NCc2ccc3c(c2)OCO3)S(C)(=O)=O)c1 (centres undefined),8.6,7.2,-1.0,-4.4,.
O=C(NNC(=O)c1cccc2ccccc12)c1ccc(-c2ccccc2)cc1,-6.4,97.9*,-9.2,6.4,82.1*
CCCCCC(=O)NC(=S)Nc1ccc2oc(=O)ccc2c1,6.1,11.7,-3.7,26.6,.
COC(=O)c1sc2ccccc2c1-n1cccc1C(=O)C(=O)Nc1ccccc1,-2.0,38.0,-22.7,-36.4,.
COc1ccccc1CNC(=O)c1ccc2c(=O)n(CCCN3CCCC3=O)c(=S)[nH]c2c1,-4.2,-4.8,1.0,4.0,.
CCOC(=O)C1(CCc2ccccc2)CCN(C(=O)Cc2nonc2C)CC1,-1.4,103.3*,3.2,20.1,-37.7
Cc1ccc(C)c(S(=O)(=O)Nc2nc3ccc(S(N)(=O)=O)cc3s2)c1,-7.2,-3.1,-2.1,10.7,.
CC1=NOC(=O)/C1=C\c1ccc(-c2cc(Cl)ccc2Cl)o1,99.1*,113.5*,-42.2,54.2,-20.3
CC(C)COc1ccc(C/C(N)=N/n2cnnc2)cc1,-3.4,28.8,13.1,-4.3,.
CC1CCc2nc(NC(=O)CSc3nc4ccccc4o3)sc2C1 (centres undefined),2.5,96.7*,2.9,4.0,22.6
CCCCCCCCCC(=O)N1c2ccccc2NC(=O)C1CC(=O)Nc1ccc(C(=O)O)cc1 (centres undefined),.,-7.2,.,.,.
CCOC(=O)/C(=C/c1ccc(OC(=O)c2ccccc2)cc1)C(C)=O,-0.7,101.0*,-8.0,5.7,-30.5
SMILES,Lmaj promast,CHOP inh,Arbovirus anti,WT yeast gro inh,CHOP confirm
COCc1nnc(NC(=O)CCN2C(=O)c3ccccc3C2=O)s1,-7.5,99.0*,5.5,-31.1,9.8
COc1ccc(NC(=O)c2cncc(Br)c2)cc1S(N)(=O)=O,-3.5,5.2,4.4,-3.4,.
CC(=O)N1N=C(c2cccs2)CC1c1cc2cc(C)ccc2nc1Cl (centres undefined),.,105.6*,.,.,-54.6
Cc1nn(Cc2ccc(Cl)cc2)c(C)c1NC(=O)c1cc(-c2ccc3c(c2)OCO3)on1,20.2,101.8*,-26.9,-8.2,62.1
CCN(C(=O)CSc1nnnn1-c1ccccc1)C1CCS(=O)(=O)C1 (centres undefined),-6.3,-20.7,2.7,12.2,.
Cc1cc(C)nc(Sc2ccc(C=O)cc2[N+](=O)[O-])n1,4.7,-14.7,0.2,2.3,.
FC(F)(F)c1cc(-c2cccs2)nc(-n2cc(Br)cn2)n1,2.2,96.7*,-10.0,-0.1,73.0*
CCOC(=O)c1c(C)[nH]c(C(=O)COC(=O)c2[nH]c(C)c(C(C)=O)c2C)c1C,-1.7,97.2*,3.0,8.8,82.7*
Cc1nn(-c2ccc(Cl)cc2)c(=O)c2ccccc12,-2.8,2.4,6.3,8.3,.
C/C(=N\N=C(/N)SC1CC(=O)N(c2ccc(Cl)c(Cl)c2)C1=O)c1cccs1 (centres undefined),3.4,109.9*,-44.6,97.5*,18.6
N#Cc1cc(N2CCCCC2)c([N+](=O)[O-])cc1C#N,-1.5,-28.3,-11.8,-6.2,.
O=C(N/N=C/c1cccc2ccccc12)c1n[nH]c2c1CCCC2,-0.6,100.7*,-16.2,-2.3,8.7
CC1CCN(c2cc(N3CCC(C)CC3)c([N+](=O)[O-])cc2/C=C(\C#N)c2nn(-c3ccccc3)c(N)c2C#N)CC1,-4.2,10.2,-4.8,12.6,.
Cc1ccc2c(c1)C1CN(C)CCC1N2Sc1ccccc1[N+](=O)[O-] (centres undefined),.,34.9,.,.,.
Oc1ccc(Cl)cc1-c1cc(-c2ccccc2)n[nH]1,16.8,104.8*,32.8*,58.5*,81.5*
CCCN1C2CCCC1CC(NC(=S)Nc1ccc(OC)cc1)C2 (centres undefined),14.6,13.9,0.9,-5.5,.
COc1ccc(N(CC(=O)NCc2ccncc2)S(=O)(=O)c2ccccc2[N+](=O)[O-])c(OC)c1,-6.3,8.5,2.9,-20.6,.
CCOC(=O)/C(C#N)=C\C1=C(N2CCCC2)CC(C)(CC)OC1 (centres undefined),4.5,0.3,-1.0,-6.2,.
NC(N)=N/N=C/c1ccc(OCc2ccccc2Cl)cc1,100.7*,97.2*,-41.5,62.0*,-14.5
CC(=O)Nc1ccc(N/C=C(\C=O)c2nc3ccccc3o2)cc1,2.8,-24.3,-1.7,-12.4,.
O=C(Nc1sc(-c2ccccc2)cc1C(=O)O)c1ccccc1,.,-27.3,.,.,.
CCC(=O)Nc1ccc(S(=O)(=O)Nc2ccc(Cl)nn2)cc1,47.7,49.2,7.0,-8.1,.
Cc1ccc2nc(-c3ccco3)c(Nc3ccccc3)n2c1,3.8,-6.1,9.9,7.9,.
COC(=O)c1cc(=O)n(Cc2ccc(OC)c(OC)c2)c(=Nc2ccc(F)cc2)s1,6.8,31.5,-40.2,13.9,.
CCCC(=O)N1CCN(c2ccc(NC(=O)c3cc4ccccc4o3)cc2Cl)CC1,60.1*,.,-41.0,52.0,109.2*
SMILES,Lmaj promast,CHOP inh,Arbovirus anti,WT yeast gro inh,CHOP confirm
CC(C)(C)C1CCC(C(=O)OCC(=O)c2ccc[nH]2)CC1 (centres undefined),56.9*,101.1*,0.5,50.1,100.0*
COC(=O)c1cc2cc(NS(=O)(=O)c3ccc(C)cc3)ccc2s1,100.3*,103.0*,-1.2,0.0,13.7
Cc1cc(OCc2nc(-c3ccc(NC(=O)c4cccnc4)cc3)no2)ccc1Cl,-4.1,-22.0,2.6,4.2,.
CN(C)CCNC=C(C(=O)Nc1ccc(Cl)cc1Cl)C(=O)Nc1ccc(Cl)cc1Cl,13.0,99.0*,-6.2,97.5*,26.4
Cc1ccc(-c2cc(NC(=O)CCl)n(-c3ccccc3)n2)cc1,100.2*,.,-29.7,7.1,-150.0
CCOC(=O)C1(Cc2cccc(F)c2)CCN(C(=O)Cn2cnnn2)CC1,.,-13.3,.,.,.
COc1ccc(/C=C/C(=O)NC(=S)NNC(=O)c2cccnc2)cc1,92.7*,97.6*,0.4,-9.3,77.0*
